Screening data (PubChem)
Compounds with a hit are over-represented: about 5.9% of the library has one in this group of screens.
HEK293 tox: qHTS of GLP-1 Receptor Inverse Agonists: Cytotox Screen. HEK293 cAMP-luciferase reporter cells, luminescence, 24 h. Potency, µM (highest dose often 38.3 µM), for the others: at the top dose activity change, negative = inhibition, actives largely listed as inhibitors. 410,000 tested, 0.13% active. AID 624418, 2012;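 also: loss of luciferase light is scored as toxicity; % is scaled to controls: 0 for no effect and ±100 for the full control effect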
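To flag toxic compounds, the library was rerun on cells for 24 hr at 37 deg C and 5% CO2. Viability-linked luminescence was captured 12 min after adding luciferase detection reagent.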
VP16 counter: VP16 counterscreen qHTS for inhibitors of ROR gamma transcriptional activity. Drosophila S2 Gal4-VP16 UAS-luciferase, luminescence, 20 h. Potency, µM (titrated, usually from 53.6 µM), inactives show at the highest dose activity, negative = inhibition, hits mostly inhibitors. 310,000 tested, 3.5% active. AID 2546, 2010;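 also: Gal4-VP16 expression switched on by copper sulfate through the metallothionein promoter; % is scaled to controls: 0 for no effect and ±100 for the full control effect; nearly all actives have a fitted effect of over 50% in size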
GLP-1R inv ag: qHTS of GLP-1 Receptor Inverse Agonists (Inhibition Mode); Glucagon-like peptide 1 receptor (Homo sapiens), P43220; 410,000 tested, 1.6% active; Potency, µM (titrated, usually from 38.3 µM), without a hit: top-dose activity change, negative = inhibition, hits mostly inhibitors; HEK293 GLP-1R CRE-luciferase, luminescence, 24 h; GLP-1R form is constitutively active; also: % is scaled to controls: 0 for no effect and ±100 for the full control effect; nearly all actives have a fitted effect of over 55% in size
Target sequence (P43220 whole entry, looked up): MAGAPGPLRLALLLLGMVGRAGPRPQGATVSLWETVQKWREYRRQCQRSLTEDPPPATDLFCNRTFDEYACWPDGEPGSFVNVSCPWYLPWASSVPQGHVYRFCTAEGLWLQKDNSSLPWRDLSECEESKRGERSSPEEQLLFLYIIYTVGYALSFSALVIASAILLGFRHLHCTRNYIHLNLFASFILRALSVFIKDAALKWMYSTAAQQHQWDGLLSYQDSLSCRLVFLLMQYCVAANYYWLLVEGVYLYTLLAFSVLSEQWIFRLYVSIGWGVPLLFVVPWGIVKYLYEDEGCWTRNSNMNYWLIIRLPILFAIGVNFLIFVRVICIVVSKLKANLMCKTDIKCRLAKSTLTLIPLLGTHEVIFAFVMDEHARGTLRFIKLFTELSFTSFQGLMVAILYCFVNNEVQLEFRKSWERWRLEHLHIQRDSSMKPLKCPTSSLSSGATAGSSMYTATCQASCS
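Using stably transfected HEK293 (constitutively active GLP-1R, cAMP-luciferase reporter), compounds were incubated 24 hr and luciferase measured by luminescence.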
RORgamma inh: qHTS for inhibitors of ROR gamma transcriptional activity; Nuclear receptor ROR-gamma (Mus musculus), P51450; Drosophila S2 Gal4-RORgamma UAS-luciferase reporter, 20 h; Potency, µM (top dose mostly 53.6 µM), for the others: at the top dose activity change, negative = inhibition, actives largely listed as inhibitors; 310,000 tested, 5.4% active; also: % is scaled to controls: 0 for no effect and ±100 for the full control effect; nearly all actives have a fitted effect of over 60% in size
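Stably transfected Drosophila Schneider cells are the test system, with ROR gamma fused to Gal4 and luciferase under UAS control; luminescence is read after 20 hr of 700 uM copper sulfate induction at ambient temperature.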
GLP-1R agonist: qHTS of GLP-1 Receptor Agonists. Glucagon-like peptide 1 receptor (Homo sapiens), P43220. HEK293 GLP-1R CRE-luciferase, luminescence, 4-6 h; cells express a hypersensitive GLP-1R form. Potency, µM (doses to about 45.6 µM), without a hit: top-dose activation, hits mostly activators. 380,000 tested, 0.007% active. AID 624172, 2012; also: % of control where 0% means no effect
Numbers without * were called inactive; [ ] = dose if it differs, or a comment. Calls follow the shape of the dose curve; as a rule, active = well fitted curve in the direction sought with a large enough effect; inconclusive = small, poorly fitted or top-dose-only effect, or another doubt; inactive = no such curve, though single readings can be large; an effect the other way counts as inactive or inconclusive. Potency is read from the fitted curve at half-maximal effect.

Screening CCN(CC)CCCC(C)Nc1nc(C)cc(Nc2ccc3nc(C)cc(N)c3c2)n1 (configuration not stated) returned VP16 counter -13.5% and RORgamma inh -13.9%.
Screening O=C1C2C(c3ccccc3)CC=CC2[C@H](c2cccc([N+](=O)[O-])c2)N1Cc1ccccc1 (some centres not stated) returned HEK293 tox 2.6%, VP16 counter -15.6%, GLP-1R inv ag 10µM*, RORgamma inh 5.3% and GLP-1R agonist -4.8%.
For CC(C)C[C@@H](CC(=O)N[C@H](CC(=O)N[C@@H]1CCCC[C@H]1C(=O)N[C@H](CC(=O)N[C@@H](CCC(=O)O)CC(=O)O)CC(C)C)C(C)C)NC(=O)[C@@H]1CNCC[C@H]1N the results were VP16 counter -12.8% and RORgamma inh -13.2%.
COC(=O)c1sccc1S(=O)(=O)N(CC(=O)Nc1cc(F)ccc1F)c1ccc(C)c(C)c1 was read as HEK293 tox 0.9% and GLP-1R inv ag inconclusive.
For CC[C@H](C)[C@H](NC(=O)CNC(=O)[C@H](CCCNC(=N)N)NC(=O)[C@H](CO)NC(=O)[C@H](C)NC(=O)[C@H](Cc1ccc(O)cc1)NC(=O)[C@H](Cc1c[nH]c2ccccc12)NC(=O)[C@H](C)NC(=O)[C@@H]1CCCN1C(=O)[C@H](CC(N)=O)NC(=O)[C@@H](NC(=O)[C@H](CC(=O)O)NC(=O)[C@@H]1CCCN1C(=O)[C@@H](N)[C@@H](C)O)[C@@H](C)CC)C(=O)N[C@@H](CCCNC(=N)N)C(=O)N1CCC[C@H]1C(=O)N[C@H](C(=O)NCC(=O)N[C@@H](CCCNC(=N)N)C(=O)N[C@@H](Cc1ccccc1)C(N)=O)C(C)C the results were VP16 counter 5.4% and RORgamma inh 12.3%.
For Fc1ccc(NCc2n[nH]c(=S)n2Cc2ccccc2)cc1 the results were HEK293 tox -0.4%, VP16 counter -18.8%, GLP-1R inv ag -12.0%, RORgamma inh 4.47µM* and GLP-1R agonist -1.1%.
For CCOc1ccccc1NC(=S)NNS(=O)(=O)c1c(C)cc(C)cc1C the results were HEK293 tox -9.6%, VP16 counter 14.1µM*, GLP-1R inv ag -17.3%, RORgamma inh 10µM* and GLP-1R agonist 1.3%.
For CCCOc1cccc(C(=O)Nc2cc(-c3ccccc3)no2)c1 the results were HEK293 tox 0.0% and GLP-1R inv ag -25.8%.
`COc1ccc(N2CCN(C(=O)CC(C)S(=O)(=O)c3ccc4c(c3)NC(=O)CO4)CC2)cc1` (configuration not stated) gave HEK293 tox -7.6%, VP16 counter -26.6%, GLP-1R inv ag -22.2%, RORgamma inh inconclusive and GLP-1R agonist 0.2%.
COc1ccc(N2CCN(C(=O)CSc3nnc(-c4cccnc4)n3-c3ccc(F)cc3)CC2)cc1 was read as HEK293 tox inconclusive, VP16 counter 0.5%, GLP-1R inv ag -14.9%, RORgamma inh 29.7% and GLP-1R agonist 14.0%.
Screening O=C(NC(=S)Nc1ccc2c(c1)OCCO2)c1ccccc1 returned HEK293 tox -22.7%, VP16 counter inconclusive, GLP-1R inv ag inconclusive, RORgamma inh 3.98µM* and GLP-1R agonist -9.4%.
Cc1ccc(N2CCN(C(=S)Nc3ccccc3)CC2)cc1 was read as HEK293 tox -6.9%, VP16 counter inconclusive, GLP-1R inv ag inconclusive, RORgamma inh 6.31µM* and GLP-1R agonist -0.4%.
`Cc1ccc(C(=O)NNc2cc(N3CCCC3)nc(N3CCCC3)n2)cc1` gave HEK293 tox -34.6%, VP16 counter inconclusive, GLP-1R inv ag inconclusive, RORgamma inh 5.01µM* and GLP-1R agonist -9.8%.
Cc1ccc(NC(=O)c2ccc(Cl)c(S(=O)(=O)N3CCCCCC3)c2)nc1 was read as HEK293 tox -14.8%, GLP-1R inv ag 7.08µM* and GLP-1R agonist 13.9%.
Screening COc1ccc(-c2cc(-c3c(O)c(OC)c4occc4c3OC)[nH]n2)cc1OC returned HEK293 tox 7.8%, VP16 counter 8.91µM*, GLP-1R inv ag 18.0%, RORgamma inh 7.94µM* and GLP-1R agonist 7.2%.
For COCCn1c(=O)c(-c2ccccc2)nc2cnc(N(C)C)nc21 the results were VP16 counter 7.5% and RORgamma inh 16.9%.
For Cc1ccc(C)c(Cn2c(-c3cccs3)nc3ccccc32)c1 the results were HEK293 tox 3.5% and GLP-1R inv ag inconclusive.
Screening CC1CCCCN1S(=O)(=O)c1ccc(C(=O)Nc2sc3c(c2C(N)=O)CC(C)(C)NC3(C)C)cc1 (configuration not stated) returned HEK293 tox 0.8%, GLP-1R inv ag inconclusive and GLP-1R agonist -1.0%.
`Cc1nc2ccccc2n1CCOc1ccccc1` gave HEK293 tox 0.2%, VP16 counter inconclusive, GLP-1R inv ag -6.4%, RORgamma inh 1.5% and GLP-1R agonist 0.8%.
For CCc1ccccc1NC(=O)Cn1c(=O)oc2ccccc21 the results were HEK293 tox -9.5% and GLP-1R inv ag -13.1%.
CC(C)(C)C1CCC(C(=O)Nc2nccs2)CC1 (configuration not stated) was read as HEK293 tox -4.4%, VP16 counter 8.91µM*, GLP-1R inv ag 38.5%, RORgamma inh 4.47µM* and GLP-1R agonist -6.6%.
Screening Cc1cc(C)c(C)c(S(=O)(=O)NCC(=O)NCC2CCCCC2)c1C returned HEK293 tox 17.3%, VP16 counter 6.9%, GLP-1R inv ag 6.31µM*, RORgamma inh inconclusive and GLP-1R agonist 13.1%.
O=C(Cc1ccc(Cl)cc1)Nc1cccc(S(=O)(=O)N2CCCCC2)c1 was read as HEK293 tox -9.0%, GLP-1R inv ag inconclusive and GLP-1R agonist 12.2%.
For C/C(=N/Nc1nc(C)cc(-c2ccccc2)n1)c1ccco1 the results were HEK293 tox inconclusive, VP16 counter 17.8µM*, GLP-1R inv ag inconclusive, RORgamma inh 5.01µM* and GLP-1R agonist 4.3%.
For CCCN(CCC)S(=O)(=O)c1ccc(C(=O)Nc2nnc(-c3cc(OC)cc(OC)c3)o2)cc1 the results were HEK293 tox -15.6%, VP16 counter 0.282µM*, GLP-1R inv ag 1.2%, RORgamma inh 0.159µM* and GLP-1R agonist -11.3%.
CN1CCN(C(=O)CCN2C(=O)/C(=C/c3ccccc3Cl)SC2=S)CC1 was read as HEK293 tox inconclusive, VP16 counter -0.6%, GLP-1R inv ag inconclusive, RORgamma inh 17.8µM* and GLP-1R agonist -1.1%.
Screening FC(F)(F)c1cccc(NC(=S)NC(c2ccccc2)c2ccccc2)c1 returned HEK293 tox 7.9%, VP16 counter 6.31µM*, GLP-1R inv ag 2.82µM*, RORgamma inh 7.08µM* and GLP-1R agonist 5.5%.
Screening CCOC(=O)C1(CCc2ccccc2)CCN(C(=O)C2CCCO2)CC1 (configuration not stated) returned HEK293 tox -13.5%, VP16 counter inconclusive, GLP-1R inv ag -21.3%, RORgamma inh -0.3% and GLP-1R agonist -3.6%.
Screening COC(=O)C1=C(C)N(Cc2ccccc2)C(=S)N[C@H]1c1cccc(C(F)(F)F)c1 returned HEK293 tox inconclusive, VP16 counter 10µM*, GLP-1R inv ag inconclusive, RORgamma inh 3.55µM* and GLP-1R agonist 7.4%.
Screening NC(=O)C1CCN(S(=O)(=O)c2cc3c(cc2Cl)NC(=O)CO3)CC1 returned HEK293 tox 3.9% and GLP-1R inv ag 12.7%.
For O=C(NCc1ccccn1)/C(=N/O)c1ccccc1 the results were HEK293 tox -6.5%, VP16 counter -24.0%, GLP-1R inv ag 10.0%, RORgamma inh 10µM* and GLP-1R agonist -2.4%.
Screening COc1ccc2c(c1)sc1ncc(C(=O)NCc3ccc(OC(C)C)cc3)c(=O)n12 returned HEK293 tox 2.2% and GLP-1R inv ag 11.5%.
